Data on 23 molecules can be found in PubChem BioAssay (NCATS).

Structures are written as SMILES. Values joined by “and” are separate entries in the source; they are usually repeats but may differ in a detail not shown here. Identical values can stand only once. Inconclusive results are not listed. A number with no mark means an inactive call. Active and inactive are the calls of the source. Calls follow the shape of the dose curve; as a rule, active = well fitted inhibition curve with a large enough effect; inconclusive = small, poorly fitted or top-dose-only effect; inactive = flat fitted curve, though single readings scatter.

Assay [1] is described as follows: Drug repurposing screens with cells derived from glioblastoma tumor samples (AID 1345199). Also: nearly all actives have a fitted effect of over 40% in size. To be noted: GBM patient neurospheres viability, ATP luminescence, 48 h. Put shortly:
(§1)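 Four patient lines of CD133+ GBM neurospheres were screened at several concentrations; hits were retested in those lines plus three slower-growing GBM lines, using 48-hour treatment and ATP-based viability.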

The test system of a further assay is astro (control astrocytes). The description is as above. To be noted: viability, ATP luminescence, 48 h; series mostly up to 45.9 µM. Put shortly: as §1
Setting [2] is: at 20 µM (top of the series), tumour line C.
Where [3] appears, read: at 21.2 µM (top of the series), tumour line B.
Where [4] appears, read: at 21.2 µM (top of the series), tumour line D.
[5] abbreviates: at 21.3 µM (top of the series), tumour line A.
Where [6] appears, read: at 45.9 µM (top of the series), tumour line B.
[7] abbreviates: at 45.9 µM (top of the series), tumour line D.
The mark [8] stands for this setting: at 46 µM (top of the series), tumour line A.
Where [9] appears, read: at 46.1 µM (top of the series), tumour line C.
% is scaled to controls: 0 for no effect and ±100 for the full control effect; potency is read from the fitted curve at half-maximal effect.

In the case of `CC1(C)S[C@@H]2[C@H](N)C(=O)N2[C@H]1C(=O)O`, the activity, negative = cell killing was -3.46% in assay [1] (setting [2]), -7.3% in assay [1] (setting [3]), -20.2% in assay [1] (setting [4]) and -24.1% in assay [1] (setting [5]). The Potency entry in the assay on astro is “inactive”.

On to `OC[C@@H](O)[C@H]1O[C@@H]2O[C@@H](C(Cl)(Cl)Cl)O[C@@H]2[C@H]1O`, for which the activity, negative = cell killing is -12.9% in assay [1] (setting [6]), -1.55% in assay [1] (setting [7]), -29.4% in assay [1] (setting [8]) and 7.8% in assay [1] (setting [9]). Further, in the assay on astro, the Potency result is “inactive”.

With `CNC(=O)OCC[N+](C)(C)C`, the activity, negative = cell killing is -5.85% in assay [1] (setting [6]), -20% in assay [1] (setting [7]), -22.4% in assay [1] (setting [8]) and -19.7% in assay [1] (setting [9]). In addition, the Potency result in the assay with astro is “inactive”.

Take `c1cc2c(c(NC3=NCCN3)c1)CCCC2`: the activity, negative = cell killing in assay [1] (setting [6]) is -18.6%; in assay [1] (setting [7]), -28.2%; in assay [1] (setting [9]) it was 1.62%. Besides, the Potency in assay [1] (tumour line A) was 14.1 µM (active). Also, the Potency result in the assay with astro is “inactive”.

With `CC(=O)O[C@H]1CC[C@@]2(C)C(=CC[C@@H]3[C@@H]2CC[C@]2(C)C(=O)CC[C@@H]32)C1`, the activity, negative = cell killing was -28.7% in assay [1] (setting [2]), -3.53% in assay [1] (setting [3]) and -21.5% in assay [1] (setting [4]). For the same molecule, the Potency in assay [1] (tumour line A) was 7.94 µM (active). For the same molecule, the Potency result in the assay with astro was “inactive”.

In the case of `CC(N)Cc1ccc(O)cc1` (stereo not given), the activity, negative = cell killing in assay [1] (setting [6]) was -3.82%; in assay [1] (setting [7]) it was -1.1%; in assay [1] (setting [8]) it was -18.1%; in assay [1] (setting [9]) it was 5.3%. Also, in the assay with astro, the Potency result is “inactive”.

Take `CC1CCC(C(C)C)C(OC(=O)c2ccccc2N)C1` (stereo not given): the activity, negative = cell killing in assay [1] (setting [9]) is 13.8%. For the same molecule, the values for the Potency in assay [1] (tumour line A) and in assay [1] (tumour line B) were 12.6 µM (active) and 35.5 µM (active), respectively.

On to `CNC(C)C(O)c1ccc(O)cc1` (stereo not given), for which the activity, negative = cell killing was -14.1% and -15.9% in assay [1] (setting [6]); 3.04% and 6.23% in assay [1] (setting [7]); -17.8% and -27.7% in assay [1] (setting [8]); -5.67% and -20.1% in assay [1] (setting [9]). For the same molecule, the Potency result in the assay on astro is “inactive”.

With `CCCC(=O)OC(C(Cl)(Cl)Cl)P(=O)(OC)OC` (stereo not given), the activity, negative = cell killing was -9.86% in assay [1] (setting [6]), -6.58% in assay [1] (setting [7]), -3.23% in assay [1] (setting [8]) and 7.15% in assay [1] (setting [9]). Further, the Potency entry with astro was “inactive”.

With `C[C@]12C=CC(=O)C=C1CC[C@@H]1[C@@H]2CC[C@]2(C)OC(=O)CC[C@@H]12`, the activity, negative = cell killing was -3.73% in assay [1] (setting [6]), -7.84% in assay [1] (setting [7]), -28.6% in assay [1] (setting [8]) and 1.2% in assay [1] (setting [9]). In addition, the Potency result with astro is “inactive”.

For the molecule `CN(C)[C@H](Cc1ccccc1)c1ccccc1`, the activity, negative = cell killing in assay [1] (setting [6]) was -3.48%; in assay [1] (setting [7]), -20.8%; in assay [1] (setting [9]), -18.9%. For the same molecule, in assay [1] (tumour line A), the Potency was 20 µM (active). Besides, the Potency result with astro is “inactive”.

Turning to `CNc1ccc(C(=O)CC(O)CCC(C)C2OC(=O)CC(O)CC(=O)CC(O)CC(O)CC(O)CC(O)CC3(O)CC(O)C(C(=O)OC)C(CC(O[C@@H]4O[C@H](C)[C@@H](O)[C@H](N)[C@@H]4O)/C=C/C=C/C=C/C=C/C=C/C=C/C=C/C2C)O3)cc1` (stereo not given in full), the activity, negative = cell killing is -16.2% in assay [1] (setting [6]), 9.06% in assay [1] (setting [7]), -20.9% in assay [1] (setting [8]) and -13.4% in assay [1] (setting [9]). The Potency result with astro was “inactive”.

Consider `COc1ccc2c3c1O[C@H]1[C@@H](O)C=C[C@H]4[C@@H](C2)NCC[C@@]341`, for which the activity, negative = cell killing in assay [1] (setting [6]) was -18.4%; in assay [1] (setting [7]), -17.8%; in assay [1] (setting [9]), -25.3%; in assay [1] (at 99.2 µM (top of the series), tumour line C), 6.81%; in assay [1] (at 108 µM (top of the series), tumour line B) it was -9.55%; in assay [1] (at 108 µM (top of the series), tumour line D), -1.54%. Also, the Potency entry with astro is “inactive”.

As for `CN1c2ccccc2C(NCCCCCCC(=O)O)c2ccc(Cl)cc2S1(=O)=O` (stereo not given), the activity, negative = cell killing is -13.7% in assay [1] (setting [6]), 2.81% in assay [1] (setting [7]), -22.5% in assay [1] (setting [8]) and -20.5% in assay [1] (setting [9]).

`CCC1C(C)=NN=C(c2ccc(OC)c(OC)c2)c2cc(OC)c(OC)cc21` (stereo not given): the activity, negative = cell killing in assay [1] (setting [6]) was -16.7%; in assay [1] (setting [7]), -19%; in assay [1] (setting [9]), -6.07%.

Regarding `CC(C)CCC(=O)O[C@H]1CC[C@H]2[C@@H]3CCC4=CC(=O)CC[C@]4(C)[C@H]3CC[C@]12C`, in assay [1] (setting [9]), the activity, negative = cell killing was -19.7%. The Potency in assay [1] (tumour line A) was 11.2 µM (active); in assay [1] (tumour line B), 22.4 µM (active).

`Oc1cccc[c]1[Hg][Cl]`: the activity, negative = cell killing in assay [1] (setting [9]) is -98.2%. In addition, the Potency was 0.398 µM (active) in assay [1] (tumour line A), 0.562 µM (active) in assay [1] (tumour line B), 1 µM (active) in assay [1] (tumour line D) and 2.82 µM (active) with astro.

Turning to `COc1ccc2c3c1O[C@H]1C(=O)CC[C@H]4[C@@H](C2)N(C)CC[C@]314`, the activity, negative = cell killing is -6.83% in assay [1] (setting [6]), -23.5% in assay [1] (setting [7]), -21.5% in assay [1] (setting [8]) and -7.26% in assay [1] (setting [9]). In addition, the Potency entry with astro was “inactive”.

Turning to `FC(F)OC(F)(F)C(F)Cl` (stereo not given), the activity, negative = cell killing in assay [1] (setting [6]) was -9.16%; in assay [1] (setting [7]), 6%; in assay [1] (setting [8]) it was -21%; in assay [1] (setting [9]), -2.93%. Besides, the Potency result in the assay on astro is “inactive”.

In the case of `C[N+]1([O-])[C@@H]2CC[C@H]1CC(OC(=O)C(CO)c1ccccc1)C2` (stereo not given in full), the activity, negative = cell killing in assay [1] (setting [2]) is -19.4%; in assay [1] (setting [3]), -4.66%; in assay [1] (setting [4]), -20.9%; in assay [1] (setting [5]), -44.8%; in assay [1] (setting [6]), -7.07%; in assay [1] (setting [7]) it was 8.25%. In assay [1] (setting [9]), the activity, negative = cell killing was 21.1%. The Potency entry in the assay with astro was “inactive”.

With `CCCCCCCCCC(=O)O[C@H]1CC[C@H]2[C@@H]3CCC4=CC(=O)CC[C@]4(C)[C@H]3CC[C@]12C`, the activity, negative = cell killing in assay [1] (setting [6]) is -12.8%; in assay [1] (setting [7]) it was -20.9%; in assay [1] (setting [9]), -14.9%. Also, the Potency in assay [1] (tumour line A) was 15.8 µM (active).

Take `C[C@]12CC[C@H]3[C@@H](CCC4=C(Cl)C(=O)CC[C@@]43C)[C@@H]1CC[C@@H]2O`: the activity, negative = cell killing in assay [1] (setting [6]) was -16.4%; in assay [1] (setting [7]), -29.9%. Further, in assay [1] (tumour line A), the Potency is 12.6 µM (active).

For the molecule `O=[N+]([O-])c1ccccc1`, the activity, negative = cell killing in assay [1] (setting [6]) was -3.33%; in assay [1] (setting [7]), -6.09%; in assay [1] (setting [8]), -9.64%; in assay [1] (setting [9]) it was -9.59%. Also, the Potency result in the assay with astro is “inactive”.
